Measured values reported in PubChem BioAssay (NCI).
About 79,000 compounds went through this panel and 15% of them were active in at least one assay; those are over-represented in the sample as a whole. A number with no mark means an inactive call. Activity calls are given as the source filed them. No stated cut-off is given here; in the data, active means growth inhibition above about 70%; inactive means the rest.

What was measured:
[1] = NCI Yeast Anticancer Drug Screen. Data for the rad50 strain (AID 155);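 further: 0% = growth of vehicle-only cultures of the same strain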; conditions: S. cerevisiae rad50 strain growth inhibition, stronger effect = higher value
Summary of the method: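 Yeast carrying a defined DNA repair defect were exposed to test compounds, and growth was compared with vehicle-treated controls to give percent inhibition.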

[2] = NCI Yeast Anticancer Drug Screen. Data for the mec2-1 strain (AID 157); conditions: S. cerevisiae mec2-1 strain, stronger effect = higher value
Summary of the method: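 Strain: mec2-1 (DNA repair/cell cycle alteration). Compound exposure, then growth measured; inhibition expressed relative to vehicle.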

[3] = NCI Yeast Anticancer Drug Screen. Data for the sgs1 mgt1 strain (AID 161);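 further: 0% = growth of cultures given vehicle only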; conditions: S. cerevisiae sgs1 mgt1 strain, stronger effect = higher value
Summary of the method: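 Genetically altered yeast, compound exposure, growth inhibition relative to vehicle.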

[4] = NCI Yeast Anticancer Drug Screen. Data for the cln2 rad14 strain (AID 165);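 further: 0% = growth equal to vehicle treated cultures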; conditions: S. cerevisiae cln2 rad14 strain, stronger effect = higher value
Summary of the method: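 Compounds are applied to the cln2 rad14 yeast strain, and growth is then compared with that of vehicle-treated cultures to give inhibition.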

[5] = NCI Yeast Anticancer Drug Screen. Data for the bub3 strain (AID 167); conditions: S. cerevisiae bub3 mutant strain, stronger effect = higher value
Summary of the method: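 Compounds were applied to a genetically altered yeast strain carrying a cell-cycle control defect. Growth inhibition was scored against vehicle-treated controls.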

[6] = NCI Yeast Anticancer Drug Screen. Data for the mlh1 rad18 strain (AID 175); conditions: S. cerevisiae mlh1 rad18 strain growth inhibition, stronger effect = higher value
Summary of the method: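 Read-out is yeast growth inhibition, calculated against vehicle-only controls. The compound was applied to a strain engineered with DNA damage repair alterations.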

[7] = at 5.0 µM (retest, dose inferred, filed as 0.5)
[8] = at 50.0 µM (retest, dose inferred, filed as 5.0)

Row | Structure (SMILES) | growth inhibition [1, 7] | growth inhibition [1, 8] | growth inhibition ([1]; at 50.0 µM) | growth inhibition [2, 7] | growth inhibition [2, 8] | growth inhibition ([2]; at 50.0 µM) | growth inhibition [3, 7] | growth inhibition [3, 8] | growth inhibition ([3]; at 50.0 µM) | growth inhibition [4, 7] | growth inhibition [4, 8] | growth inhibition ([4]; at 50.0 µM) | growth inhibition [5, 7] | growth inhibition [5, 8] | growth inhibition ([5]; at 50.0 µM) | growth inhibition [6, 7] | growth inhibition [6, 8] | growth inhibition ([6]; at 50.0 µM)
1 | CC(=O)C1CCC2C3CCC4CC([N+]5(C)CCCCC5)CCC4(C)C3CCC12C (stereo not given) | 2% | 29% | 82.3% (active) | 17% | 71% (active) | 79.9% (active) | 10% | 87% (active) | 97.5% (active) | 8% | 31% | 81.1% (active) | 8% | 64% | 86.5% (active) | 18% | 65% | 92% (active)
2 | CCN1/C(=C\c2ccc3cc(C)ccc3[n+]2CC)[Se]c2ccccc21 | 98% (active) | 98% (active) | 99.2% (active) | 100% (active) | 100% (active) | 99.4% (active) | 95% (active) | 99% (active) | 99.5% (active) | 98% (active) | 94% (active) | 99.5% (active) | 95% (active) | 99% (active) | 97% (active) | 99% (active) | 99% (active) | 99.5% (active)
3 | CC(=O)OC1C(O)C(C)OC(OC2C(OC(=O)C3CCC4C(C3)OC3(CC(OC(=O)/C=C/c5ccccc5)C(C)CO3)C43CO3)OC(C)C(O)C2OC(C)=O)C1O (stereo not given) | -20% | 96% (active) | 91% (active) | 10% | 98% (active) | 92.7% (active) | -5% | 95% (active) | 93% (active) | 24% | 96% (active) | 90.1% (active) | 6% | 98% (active) | 92.2% (active) | -1% | 97% (active) | 91.6% (active)
4 | N.N.N.N.N.N#N.[Cl-].[Os+7] | 18% | 78% (active) | 55.5% | 17% | 87% (active) | 59.4% | 33% | 90% (active) | 60.9% | 14% | 45% | 57.4% | 30% | 91% (active) | 59.1% | 31% | 89% (active) | 74% (active)
5 | c1ccncc1 | 17% | 20% | – | -2% | 7% | – | -4% | 19% | – | – | – | – | -3% | 6% | – | 8% | 32% | –
6 | CC(C)CCC[C@@H](C)[C@H]1CC[C@H]2[C@@H]3CC[C@H]4C[C@H](NCCCl)CC[C@]4(C)[C@H]3CC[C@]12C | 28% | 36% | 52% | 15% | 26% | 43.6% | 40% | 68% | 49.1% | – | – | – | 45% | 49% | 42.2% | 22% | 27% | 55%
7 | CC1=[N+](Cc2cc(C)cc(C)c2O)CCCC1 | -5% | 4% | -5.5% | -8% | -9% | -7.45% | -5% | -57% | 41.2% | -2% | -4% | -3% | -8% | -1% | 1.2% | -13% | -8% | -24.7%
8 | Clc1ccc(CCN2CCOCC2)c(Cl)c1 | 4% | 27% | 62.9% | 0% | 16% | 34.1% | 0% | 42% | 54.4% | – | – | – | 23% | 54% | 34.5% | 5% | 55% | 64.9%
9 | Cc1ccc(P(=O)(c2ccc(C)cc2)c2ccc(C)cc2)cc1.Cc1ccc(P(=O)(c2ccc(C)cc2)c2ccc(C)cc2)cc1.[Cl][Sn]([Cl])([Cl])[Cl] | 4% | 1% | -9.9% | 0% | 1% | 0.85% | 2% | 6% | 42.6% | – | – | – | 13% | 72% (active) | 76.2% (active) | 3% | 1% | 38%
10 | COC1=C(N2CC2)C(=O)C(OC)=C(N2CC2)C1=O | 95% (active) | 97% (active) | 98.3% (active) | 95% (active) | 98% (active) | 97.8% (active) | 90% (active) | 97% (active) | 98.2% (active) | 91% (active) | 98% (active) | 98.8% (active) | – | – | – | 96% (active) | 98% (active) | 97.6% (active)
